Screening results deposited in PubChem BioAssay by Broad Institute.
C diff HTS: inhibitors of Clostridium difficile growth. Clostridium difficile clinical isolate growth, OD600, 24 h; stronger effect = lower value. growth activity, negative = inhibition, % at 16 µg/mL (by protocol). 86,000 compounds, 0.25% hits;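 active = mean growth activity at or below -80% and every replicate also at or below -80%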
Numbers stand for hits; - = inactive; ! = not active in a repeat. This excerpt belongs to a sample that is enriched for hits.

SMILES | C diff HTS
C/C=C/c1ccc(C2[C@H]3CNC[C@@H]2N3C(=O)Nc2ccccc2Cl)cc1 (stereo not given in full) | -
O=C(C[C@@H]1CC[C@H]2[C@@H](COC[C@H](O)CN2C(=O)Nc2ccc(Cl)cc2)O1)N1CCCCC1 | -
O=C(C[C@H]1CC[C@@H]2[C@H](COC[C@@H](O)CN2C(=O)Nc2cccc(Cl)c2)O1)N1CCCCC1 | -
O=C(Nc1ccc2c(c1)OCO2)N[C@@H]1CC[C@H](CCNC(=O)C2CCOCC2)O[C@H]1CO | -
O=C(Nc1ccc(C(F)(F)F)cc1)N1[C@@H]2CNC[C@H]1C2c1ccc(-c2ccccc2)cc1 (stereo not given in full) | -99!
COc1ccc(NC(=O)N2[C@@H]3CNC[C@H]2C3c2ccc(-c3ccccc3)cc2)cc1 (stereo not given in full) | -
O=C(Nc1ccc2c(c1)OCO2)N1C[C@@H]2N[C@H](C1)C2c1ccc(C=Cc2ccccc2)cc1 (stereo not given in full) | -99!
O=C(N[C@@H]1C[C@@H]2O[C@@H](CO)CC[C@@H]2O[C@@H]1CCc1ccc(C#Cc2ccccc2)cc1)c1ccccn1 | -
CO[C@H]1CN(C)C(=O)c2cc(NC(=O)NC(C)C)ccc2OC[C@H](C)N(Cc2cncnc2)C[C@@H]1C | -
O=C(Nc1ccc(F)cc1)N1[C@@H]2CNC[C@H]1C2c1ccc(-c2ccccc2)cc1 (stereo not given in full) | -
Cc1ccccc1-c1ccc(C2[C@@H]3CN(C(=O)Nc4ccc(F)cc4)C[C@H]2N3)cc1 (stereo not given in full) | -
O=C(Nc1ccc(F)cc1)N1C[C@@H]2N[C@H](C1)C2c1ccc(/C=C/c2ccccc2)cc1 (stereo not given in full) | -100
C(=C\c1ccc(C2[C@@H]3CN(Cc4ccc5c(c4)OCO5)C[C@H]2N3)cc1)/c1ccccc1 (stereo not given in full) | -99
CCCC(=O)Nc1ccc2c(c1)C(=O)N(C)C[C@H](OC)[C@@H](C)CN(Cc1cncnc1)[C@@H](C)CO2 | -
COc1ccc2c3c([nH]c2c1)[C@H](CO)N(C)CC31CN(C(=O)c2ccccc2F)C1 | -
COc1ccccc1CN1[C@@H](CO)[C@@H](c2ccccc2)C12CN(C(=O)c1ccccn1)C2 | -
COc1ccc(NC(=O)Nc2cccc3c2O[C@H](CN(C)Cc2ccc(Oc4ccccc4)cc2)[C@@H](C)CN([C@H](C)CO)C3=O)cc1 | -
O=C(Nc1ccc(Cl)cc1)N1[C@@H]2CNC[C@H]1C2c1ccc(-c2ccccc2)cc1 (stereo not given in full) | -
O=C(Nc1ccc(Cl)cc1)N1[C@@H]2CNC[C@H]1C2c1ccc(/C=C/c2ccccc2)cc1 (stereo not given in full) | -98
C/C=C/c1ccc(C2[C@H]3CNC[C@@H]2N3C(=O)Nc2cccc(Cl)c2)cc1 (stereo not given in full) | -
OC[C@@H]1[C@@H](c2ccccc2)C2(CN(Cc3nccs3)C2)N1Cc1ccccc1 | -
CCCNC(=O)[C@@H]1[C@@H](CO)[C@@H]2Cn3c(ccc(C4=CCCC4)c3=O)[C@H]1N2C(=O)CC | -
CCCNC(=O)N1CCC2(CC1)CN(C(=O)COC)[C@@H](CO)c1c2c2ccc(OC)cc2n1C | -
O=C(Nc1ccccc1Cl)N1[C@@H]2CNC[C@H]1C2c1ccc(/C=C/c2ccccc2)cc1 (stereo not given in full) | -
C/C=C/c1ccc(C2[C@@H]3CN(C(=O)Nc4ccc(F)cc4)C[C@H]2N3)cc1 (stereo not given in full) | -
SMILES | C diff HTS
CC=Cc1ccc2n(c1=O)C[C@H]1[C@H](CO)[C@@H](C(=O)N(C)C)[C@@H]2N1CC1CCCC1 (mixture of isomers) | -
O=C(Nc1ccc(F)cc1)N1[C@@H]2CNC[C@H]1C2c1ccc(/C=C/c2ccccc2)cc1 (stereo not given in full) | -101!
O=C(Nc1ccc(C(F)(F)F)cc1)N1[C@@H]2CNC[C@H]1C2c1ccc(/C=C/c2ccccc2)cc1 (stereo not given in full) | -103!
O=C(Nc1ccccc1F)N1C[C@@H]2N[C@H](C1)C2c1ccc(/C=C/c2ccccc2)cc1 (stereo not given in full) | -97!
C[C@H]1CN([C@@H](C)CO)S(=O)(=O)c2ccc(/C=C/c3ccccc3)cc2O[C@@H]1CN(C)C(=O)Nc1ccc(F)cc1 | -
COC(=O)C[C@H]1CC[C@H]2[C@H](COc3ccc(NC(=O)c4ccc(F)cc4)cc3C(=O)N2C)O1 | -
O=C(C[C@H]1CC[C@@H]2[C@H](COC[C@H](O)CN2C(=O)Nc2cc(Cl)cc(Cl)c2)O1)N1CCOCC1 | -92!
COc1cc(CN2C[C@@H]3N[C@H](C2)C3c2ccc(/C=C/c3ccccc3)cc2)cc(OC)c1 (stereo not given in full) | -
C/C=C/c1ccc(C2[C@@H]3CN(C(=O)c4ccc5c(c4)OCO5)C[C@H]2N3)cc1 (stereo not given in full) | -
C/C=C/c1ccc(C2[C@@H]3CN(C(=O)Nc4ccccc4F)C[C@H]2N3)cc1 (stereo not given in full) | -
COc1ccc(-c2ccc(C3[C@@H]4CN(C(=O)Nc5ccccc5F)C[C@H]3N4)cc2)cc1 (stereo not given in full) | -
O=C(C[C@@H]1CC[C@@H]2[C@H](COC[C@@H](O)CN2C(=O)Nc2cc(Cl)cc(Cl)c2)O1)N1CCOCC1 | -
COc1ccc2c3c([nH]c2c1)[C@H](CO)N(S(C)(=O)=O)CC31CN(C(=O)c2ccncc2)C1 | -
c1ncc(-c2ccc(C3[C@@H]4CN(Cc5ccc6c(c5)OCO6)C[C@H]3N4)cc2)cn1 (stereo not given in full) | -
CO[C@H]1CN(C)C(=O)c2cc(C#N)ccc2OCC[C@@H]2CC[C@@H](OC)[C@@H](CN(C)C(=O)[C@@H]1C)O2 | -
COc1ccc(C#Cc2cnc3c(c2)C(=O)N([C@H](C)CO)C[C@H](C)[C@@H](CN(C)C(=O)CC2CC2)O3)cc1 | -
CCN1[C@@H]2c3ccc(-c4cccc(F)c4)c(=O)n3C[C@@H]2[C@@H](CO)[C@@H]1C(=O)N(C)C | -
CCN1[C@H](C(=O)NCCCN(C)C)[C@@H](CO)[C@@H]2Cn3c(ccc(C4=CCCC4)c3=O)[C@@H]21 | -
O=C(C[C@H]1CC[C@H]2[C@@H](COC[C@@H](O)CN2C(=O)Nc2cc(Cl)cc(Cl)c2)O1)N1CCOCC1 | -
O=C(Nc1ccc2c(c1)OCO2)N1[C@@H]2CNC[C@H]1C2c1ccc(/C=C/c2ccccc2)cc1 (stereo not given in full) | -
O=C(Nc1cc(F)ccc1F)N1[C@@H]2CNC[C@H]1C2c1ccc(/C=C/c2ccccc2)cc1 (stereo not given in full) | -
O=C(C[C@@H]1CC[C@@H]2[C@H](COC[C@H](O)CN2C(=O)Nc2cc(Cl)cc(Cl)c2)O1)N1CCOCC1 | -101!
COc1ccc2c3c([nH]c2c1)[C@H](CO)N(C)CC31CN(C(=O)Nc2c(C)noc2C)C1 | -
O=C(Nc1ccc(F)cc1)N1[C@@H]2CNC[C@H]1C2c1ccc(-c2ccc(F)cc2)cc1 (stereo not given in full) | -
COc1ccc2c3c(n(C)c2c1)[C@H](CO)N(CC1CC1)CC31CN(C(=O)Nc2ccccc2)C1 | -
